# According to PubChem BioAssay AID1159580 (chemical genetic matrix, 2015):
# Hit rate of the full screen: of about 5,500 compounds, about 2,000 (36%) were called active. Another 18% or so got no clear call; they are omitted. Some of the results follow. Unmarked numbers belong to inactive results. Cut-off read from the data, not from the text of the source: active = normalized growth mostly below about 0.91 (no sharp cut-off); inconclusive = no clear call, values can overlap the other calls; inactive = mostly above about 0.92.
# Assay: chemical genetic growth profiling, strain panel (AID 1159580);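 note: tested at 20 µM; growth read once vehicle control cultures reached saturation at 30 °C; 1 = growth at the plate median or of vehicle wells; lower values mean less growth of the strain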
# Conditions: growth OD
# [1] = S. cerevisiae deletion strains, locus YGR078C, strain PAC10, active compounds read low
# [2] = S. cerevisiae deletion strains, locus YMR263W, strain SAP30, active compounds read low
# [3] = S. cerevisiae deletion strains, locus YMR307W, strain GAS1, active compounds read low
# [4] = S. cerevisiae deletion strains, locus YNL322C, strain KRE1, active compounds read low
smiles,measurement,setting,value
Oc1cc(O)cc(/C=C/c2ccc(O)c(O)c2)c1,normalized growth,"S. cerevisiae deletion strains, locus YAL040C, strain CLN3, active compounds read low",1.01
same,normalized growth,"S. cerevisiae deletion strains, locus YCL061C, strain MRC1 (second series), active compounds read low",0.992
same,normalized growth,"S. cerevisiae deletion strains, locus YDR363W, strain ESC2, active compounds read low",0.955
same,normalized growth,[1],0.691 (active)
same,normalized growth,[2],1.01
same,normalized growth,[3],0.979
same,normalized growth,"S. cerevisiae deletion strains, locus YNL175C, strain NOP13, active compounds read low",0.71 (active)
same,normalized growth,"S. cerevisiae deletion strains, locus YNL197C, strain WHI3, active compounds read low",1
same,normalized growth,[4],0.989
same,normalized growth,"S. cerevisiae deletion strains, locus YOR083W, strain WHI5 (second series), active compounds read low",0.993
COc1ccc(/C=C/c2cc(O)cc(O[C@@H]3O[C@H](CO)[C@@H](O)[C@H](O)[C@H]3O)c2)cc1O,normalized growth,"S. cerevisiae deletion strains, locus YAL013W, strain DEP1, active compounds read low",1
same,normalized growth,"S. cerevisiae deletion strains, locus YBR021W, strain FUR4, active compounds read low",0.999
same,normalized growth,"S. cerevisiae deletion strains, locus YBR229C, strain ROT2, active compounds read low",1.01
same,normalized growth,"S. cerevisiae deletion strains, locus YCL029C, strain bik1, active compounds read low",1.02
same,normalized growth,"S. cerevisiae deletion strains, locus YDL035C, strain GPR1, active compounds read low",1.02
same,normalized growth,"S. cerevisiae deletion strains, locus YDL074C, strain BRE1, active compounds read low",1.01
same,normalized growth,"S. cerevisiae deletion strains, locus YDL101C, strain DUN1, active compounds read low",1.02
same,normalized growth,"S. cerevisiae deletion strains, locus YDL134C, strain PPH21, active compounds read low",1.01
same,normalized growth,"S. cerevisiae deletion strains, locus YDL185W, strain tfp1, active compounds read low",1.02
same,normalized growth,"S. cerevisiae deletion strains, locus YDL192W, strain arf1, active compounds read low",1.02
same,normalized growth,"S. cerevisiae deletion strains, locus YDR101C, strain arx1, active compounds read low",1.01
same,normalized growth,"S. cerevisiae deletion strains, locus YDR150W, strain NUM1, active compounds read low",1.01
same,normalized growth,"S. cerevisiae deletion strains, locus YDR162C, strain NBP2, active compounds read low",1.02
same,normalized growth,"S. cerevisiae deletion strains, locus YDR318W, strain mcm21, active compounds read low",1.03
same,normalized growth,"S. cerevisiae deletion strains, locus YDR388W, active compounds read low",1.01
same,normalized growth,"S. cerevisiae deletion strains, locus YDR502C, strain sam2, active compounds read low",1.02
same,normalized growth,"S. cerevisiae deletion strains, locus YEL061C, strain CIN8, active compounds read low",1
same,normalized growth,"S. cerevisiae deletion strains, locus YER110C, active compounds read low",1.03
same,normalized growth,"S. cerevisiae deletion strains, locus YER155C, strain BEM2, active compounds read low",0.995
same,normalized growth,"S. cerevisiae deletion strains, locus YER167W, strain BCK2, active compounds read low",1.03
same,normalized growth,"S. cerevisiae deletion strains, locus YGL078C, strain dbp3, active compounds read low",1.02
same,normalized growth,"S. cerevisiae deletion strains, locus YGL086W, strain mad1, active compounds read low",1.03
same,normalized growth,"S. cerevisiae deletion strains, locus YGL248W, strain PDE1, active compounds read low",1.01
same,normalized growth,[1],1.03
same,normalized growth,"S. cerevisiae deletion strains, locus YGR135W, strain pre9, active compounds read low",1.01
same,normalized growth,"S. cerevisiae deletion strains, locus YGR229C, strain SMI1, active compounds read low",0.988
same,normalized growth,"S. cerevisiae deletion strains, locus YGR252W, strain gcn5, active compounds read low",1.06
same,normalized growth,"S. cerevisiae deletion strains, locus YHR030C, strain SLT2, active compounds read low",1
same,normalized growth,"S. cerevisiae deletion strains, locus YHR079C, strain IRE1 (second series), active compounds read low",1.02
same,normalized growth,"S. cerevisiae deletion strains, locus YHR094C, strain hxt1, active compounds read low",1.02
same,normalized growth,"S. cerevisiae deletion strains, locus YHR129C, strain ARP1, active compounds read low",1.01
same,normalized growth,"S. cerevisiae deletion strains, locus YHR200W, strain rpn10, active compounds read low",1.03
same,normalized growth,"S. cerevisiae deletion strains, locus YIL066C, strain RNR3, active compounds read low",1.02
same,normalized growth,"S. cerevisiae deletion strains, locus YIL073C, strain SPO22, active compounds read low",1.06
same,normalized growth,"S. cerevisiae deletion strains, locus YIL125W, strain kgd1, active compounds read low",0.999
same,normalized growth,"S. cerevisiae deletion strains, locus YIR030C, strain dcg1, active compounds read low",1.01
same,normalized growth,"S. cerevisiae deletion strains, locus YJL095W, strain BCK1, active compounds read low",1.01
same,normalized growth,"S. cerevisiae deletion strains, locus YJL134W, strain LCB3, active compounds read low",1.01
same,normalized growth,"S. cerevisiae deletion strains, locus YJL168C, strain set2, active compounds read low",1.01
same,normalized growth,"S. cerevisiae deletion strains, locus YJL187C, strain SWE1 (second series), active compounds read low",1.01
same,normalized growth,"S. cerevisiae deletion strains, locus YJR043C, strain POL32, active compounds read low",1.01
same,normalized growth,"S. cerevisiae deletion strains, locus YJR075W, strain HOC1, active compounds read low",0.973
same,normalized growth,"S. cerevisiae deletion strains, locus YKL009W, strain mrt4, active compounds read low",1.03
same,normalized growth,"S. cerevisiae deletion strains, locus YKL068W, active compounds read low",1.02
same,normalized growth,"S. cerevisiae deletion strains, locus YKL085W, strain MDH1 (second series), active compounds read low",1.04
same,normalized growth,"S. cerevisiae deletion strains, locus YKL085W, strain MDH1, active compounds read low",1.04
same,normalized growth,"S. cerevisiae deletion strains, locus YKL190W, strain CNB1, active compounds read low",1
same,normalized growth,"S. cerevisiae deletion strains, locus YKR001C, strain vps1, active compounds read low",1.03
same,normalized growth,"S. cerevisiae deletion strains, locus YLR039C, strain RIC1, active compounds read low",1.04
same,normalized growth,"S. cerevisiae deletion strains, locus YLR058C, strain SHM2, active compounds read low",1.01
same,normalized growth,"S. cerevisiae deletion strains, locus YLR102C, strain apc9, active compounds read low",1.02
same,normalized growth,"S. cerevisiae deletion strains, locus YLR262C, strain YPT6, active compounds read low",1.05
same,normalized growth,"S. cerevisiae deletion strains, locus YLR268W, strain sec22, active compounds read low",1.02
same,normalized growth,"S. cerevisiae deletion strains, locus YLR330W, strain CHS5, active compounds read low",1.01
same,normalized growth,"S. cerevisiae deletion strains, locus YLR342W, strain FKS1 (second series), active compounds read low",1.05
same,normalized growth,"S. cerevisiae deletion strains, locus YLR371W, strain rom2, active compounds read low",1.01
same,normalized growth,"S. cerevisiae deletion strains, locus YLR418C, strain cdc73, active compounds read low",0.987
same,normalized growth,"S. cerevisiae deletion strains, locus YML016C, strain PPZ1, active compounds read low",1.02
same,normalized growth,"S. cerevisiae deletion strains, locus YML032C, strain rad52, active compounds read low",1.01
same,normalized growth,"S. cerevisiae deletion strains, locus YML124C, strain tub3, active compounds read low",1.01
same,normalized growth,"S. cerevisiae deletion strains, locus YMR078C, strain ctf18, active compounds read low",1.02
same,normalized growth,"S. cerevisiae deletion strains, locus YMR223W, strain ubp8, active compounds read low",1.03
same,normalized growth,[2],1.02
same,normalized growth,[3],1.04
same,normalized growth,"S. cerevisiae deletion strains, locus YNL067W, strain RPL9B, active compounds read low",1.01
same,normalized growth,"S. cerevisiae deletion strains, locus YNL128W, strain TEP1, active compounds read low",1.02
same,normalized growth,"S. cerevisiae deletion strains, locus YNL153C, strain GIM3, active compounds read low",1.02
same,normalized growth,"S. cerevisiae deletion strains, locus YNL233W, strain BNI4, active compounds read low",1.01
same,normalized growth,"S. cerevisiae deletion strains, locus YNL250W, strain rad50, active compounds read low",1.03
same,normalized growth,"S. cerevisiae deletion strains, locus YNL271C, strain bni1, active compounds read low",1.03
same,normalized growth,"S. cerevisiae deletion strains, locus YNL298W, strain CLA4, active compounds read low",1.03
same,normalized growth,"S. cerevisiae deletion strains, locus YNL307C, strain MCK1, active compounds read low",1.03
same,normalized growth,[4],1.01
same,normalized growth,"S. cerevisiae deletion strains, locus YNR052C, strain pop2, active compounds read low",1.01
same,normalized growth,"S. cerevisiae deletion strains, locus YOL006C, strain TOP1, active compounds read low",1.08
same,normalized growth,"S. cerevisiae deletion strains, locus YOL012C, strain htz1",0.868
same,normalized growth,"S. cerevisiae deletion strains, locus YOL147C, strain pex11, active compounds read low",1.01
same,normalized growth,"S. cerevisiae deletion strains, locus YOR061W, strain CKA2, active compounds read low",1.02
same,normalized growth,"S. cerevisiae deletion strains, locus YOR069W, strain VPS5, active compounds read low",1
same,normalized growth,"S. cerevisiae deletion strains, locus YOR136W, strain idh2, active compounds read low",1.02
same,normalized growth,"S. cerevisiae deletion strains, locus YOR144C, strain elg1, active compounds read low",1.01
same,normalized growth,"S. cerevisiae deletion strains, locus YOR184W, strain ser1, active compounds read low",1.05
same,normalized growth,"S. cerevisiae deletion strains, locus YOR316C, strain cot1, active compounds read low",1.02
same,normalized growth,"S. cerevisiae deletion strains, locus YPL055C, strain LGE1, active compounds read low",1.03
same,normalized growth,"S. cerevisiae deletion strains, locus YPL241C, strain CIN2, active compounds read low",1.01
same,normalized growth,"S. cerevisiae deletion strains, locus YPR119W, strain clb2, active compounds read low",1.01
same,normalized growth,"S. cerevisiae deletion strains, locus YPR141C, strain kar3, active compounds read low",1.03
same,normalized growth,"S. cerevisiae deletion strains, locus YPR163C, strain tif3, active compounds read low",1.03
same,normalized growth,"S. cerevisiae deletion strains, locus YPR167C, strain met16, active compounds read low",1.02
same,normalized growth,"S. cerevisiae deletion strains, strain wtn01, active compounds read low",0.994
same,normalized growth,"S. cerevisiae strains, strain wild type, active compounds read low",1.01
